Screening results (PubChem BioAssay)
D1 antag – Antagonist of Human D 1 Dopamine Receptor: qHTS; D(1A) dopamine receptor (Homo sapiens), P21728; HEK293 TREx D1 cells, calcium flux, dopamine EC80; hits give low values; activity change, negative = inhibition, % at 10 µM; 360,000 tested, 3.2% active; AID 504652, 2011; in the data active = activity change below about -30%; also: % is scaled to controls: 0 for no effect and ±100 for the full control effect
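Compound effects on dopamine-evoked calcium signalling were measured in tetracycline-induced HEK293 Trex D1 cells. Dopamine at EC80 followed a 180 s compound pre-read, and fluorescence was tracked kinetically for 180 s more.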
D1 agonist – Allosteric Agonists of the Human D1 Dopamine Receptor: qHTS; 360,000 tested, 1% active; activation, % at 2 µM; D(1A) dopamine receptor (Homo sapiens), P21728; HEK293 T-REx D1 cells, calcium flux, agonist mode; in the data active = activation above about 30%; also: 0% is about no effect
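Agonism was scored from calcium flux recorded over 180 s (1 read/s) after pintool compound addition, following a 10-cycle baseline. Cells were inducible force-coupled HEK293 TREx D1, plated overnight at 30 C and loaded with no-wash calcium dye.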
DRD3 antagonist – qHTS of D3 Dopamine Receptor Antagonist: qHTS; D(3) dopamine receptor (Homo sapiens), P35462; D3R cells, DiscoveRx beta-arrestin luminescence, antagonist mode; hits give low values; max response, negative = inhibition, %; 360,000 tested, 2.5% active; AID 652054, 2013; in the data active = max response below about -50%; inconclusive = no clear call, values can overlap the other calls; also: % is scaled to controls: 0 for no effect and ±100 for the full control effect
Target sequence (P35462 whole entry, looked up): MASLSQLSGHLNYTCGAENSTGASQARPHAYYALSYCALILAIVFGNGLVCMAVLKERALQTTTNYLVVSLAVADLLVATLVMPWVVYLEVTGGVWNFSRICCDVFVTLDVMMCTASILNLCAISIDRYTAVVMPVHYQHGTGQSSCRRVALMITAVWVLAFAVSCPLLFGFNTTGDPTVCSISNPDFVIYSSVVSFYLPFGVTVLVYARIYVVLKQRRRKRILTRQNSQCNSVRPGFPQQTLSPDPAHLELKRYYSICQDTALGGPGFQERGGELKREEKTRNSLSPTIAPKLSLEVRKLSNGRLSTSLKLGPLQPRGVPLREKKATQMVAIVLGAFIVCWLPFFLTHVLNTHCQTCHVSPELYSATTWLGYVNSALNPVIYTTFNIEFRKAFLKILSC
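Cells expressing the human receptor were seeded at 1500 cells/well, incubated overnight at 37 degrees C in 5% CO2, then exposed to library compounds with dopamine controls for 90 minutes at 37 degrees C before luminescent detection.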
ERG-DNA inh – qHTS for Small Molecule Inhibitors of the ERG Ets/DNA interaction | Potency, µM (top dose mostly 76.9 µM), for inactives: at the top dose FP activity, negative = inhibition, actives largely listed as inhibitors | Transcriptional regulator ERG (Homo sapiens), P11308 | fluorescence polarization, His-ERG Ets domain / labelled DNA | 370,000 tested, 0.028% active; active = well fitted inhibition curve with a large enough effect in the polarisation, with a control signal flat; inconclusive = small, poorly fitted or top-dose-only effect, or effect the other way, or a change in a side signal; inactive = no such curve, though single readings can be large or run the other way; the % refers to the polarisation;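 also: polarization taken with two DNA probes labelled with fluorescein and Texas red; potency is read from the fitted curve at half-maximal effect; % of control where 0% means no effect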
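His-tagged ERG Ets domain (1 uM in the protein solution; 300mM KCl, 50mM Tris-HCl, 1mM EDTA, 1mM DTT, pH 7.5) received compound, then a probe mix of 5 nM fluorescein-DNA and 100nM Texas-615-DNA. Fluorescence polarization was read for both dyes.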
D1 PAM – Potentiators of Human D1 Dopamine Receptor: qHTS. HEK293 TREx D1 cells, calcium flux, dopamine EC20 potentiation. potentiation, % at 10 µM. 360,000 tested, 0.036% active; in the data active = potentiation above about 30%; also: 0% is about no effect
D3 ag – qHTS of D3 Dopamine Receptor Agonist: qHTS. 410,000 tested, 0.58% active. AID 652048, 2013. D3R DiscoveRx beta-arrestin cells, luminescence, 90 min. max activation, %; in the data active = max activation above about 30%; also: 0% is about no effect
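Agonist mode: compounds and dopamine controls were applied to plated cells for 90 min at 37 degrees C after an overnight attachment at 1500 cells/well. Luminescent read-out followed 30 - 60 minutes at room temperature with DiscoveRx detection reagent.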
Numbers without * were called inactive; ? = inconclusive; / = not tested or not shown. Rows were chosen to be rich in hits. Some 6.1% of all compounds tested hit in one or more screens of this group.

SMILES	D1 antag	D1 agonist	DRD3 antagonist	ERG-DNA inh	D1 PAM	D3 ag
CC(=O)c1ccc(S(=O)(=O)Nc2cccc(-c3ccc4nncn4n3)c2)cc1	-36.5*	0.2	5.3	6.8%	-1.9	-4.0
COc1ccc(C(CNC(=O)c2cccc(S(=O)(=O)N(C)c3ccccc3)c2)N2CCCC2)cc1 (stereo not drawn)	-12.8	15.2	-66.0*	13.7%	-4.3	-24.7
COc1cc(OC)cc(-n2c(=O)[nH]c3cc(C(=O)NCCc4ccc(C)cc4)ccc3c2=O)c1	4.7	5.0	/	0.3%	1.5	1.0
Cc1ccc2cn[nH]c2c1NC(N)=S	-35.5*	-0.5	1.1	-3.6%	-6.7	-0.4
CCOc1ccc(CNC(=O)C2CCN(C(=O)c3ccc(-n4ccc5ccccc54)s3)CC2)cc1	-6.2	10.7	/	3.1%	-5.3	9.4
CN(CC(=O)Nc1ccc(Cl)c(C(F)(F)F)c1)C(=O)c1cccs1	-51.5*	11.6	7.3	0.1%	-9.7	-3.1
C/C(=N/NC(=O)c1ccco1)c1ccc(Br)s1	-31.3*	0.9	-8.5	1.2%	-8.1	0.4
CCC(=O)N/C(=N/c1nc(C)cc(C)n1)Nc1ccc(C)cc1	-42.6*	0.3	1.8	-0.6%	-7.7	0.9
O=C(O)c1cc2cccc(S(=O)(=O)N3CCCCC3)c2cc1O	15.2	-1.8	9.4	4.4%	-1.8	30.1*
COc1ccc(NC(=O)CNC(=O)c2nn(-c3ccc(OC)c(Cl)c3)c(=O)c3ccccc23)c(OC)c1	1.6	0.5	81.6	3.3%	-2.5	30.4*
Cc1ccc(N2CC(C(=O)NCCS(=O)(=O)N3CCN(c4ccccc4F)CC3)CC2=O)cc1 (stereo not drawn)	-2.2	1.5	-0.6	-2.7%	-5.0	5.8
Cc1ccc(C23CC4CC(CC(C(=O)N5CCN(C)CC5)(C4)C2)C3)cc1	-15.1	10.8	-55.2*	3.8%	1.7	-19.8
Cc1nc2c(C(=O)N3CCCCC3)cnn2c(C)c1Cc1ccccc1F	-13.7	5.6	-3.8	7.3%	-7.5	-19.1
Cc1nnc2sc(SCC(=O)N3CCc4ccccc43)nn2c1=O	/	/	-17.5	9.8%	/	-11.6
CC1CN(C(=O)c2ccc(S(=O)(=O)Nc3ccccc3Cl)cc2)CC(C)O1 (stereo not drawn)	1.0	2.6	3.6	3.4%	3.0	13.3
OCC[C@H]1C[C@H](O)[C@@H](O)[C@@]2(Cc3ccccc3CCO2)O1	-16.7	-1.5	20.3	-0.8%	-6.0	-10.6
Cc1cc(C)c(C(=O)N2CCCC(Nc3ccc(F)cc3)C2)o1 (stereo not drawn)	-16.9	0.5	0.5	-4.7%	-0.8	-0.9
COc1ccc(N=Cc2ccc[nH]2)cc1	-1.6	0.5	1.6	6.5%	12.5	0.8
O=C(NN1C(=O)/C(=C/c2ccc(O)cc2)SC1=S)c1cccc(O)c1	7.3	26.1	-7.3	136.0%	-2.7	-0.9
CCN(CC)c1ccc(NC(=O)Cn2nnc(-c3cccc(OC)c3OC)n2)c(C)c1	4.5	1.0	15.6	-10.5%	3.9	31.4*
COc1cc([N+](=O)[O-])c(N2CCOCC2)c([N+](=O)[O-])c1OC	-33.5*	9.3	-3.4	-2.0%	-8.6	-0.5
O=C1CC(Sc2nnc(-c3ccccc3)o2)C(=O)N1c1ccccc1 (stereo not drawn)	-3.4	3.4	-14.6	-1.0%	-0.9	-2.4
CCc1ccc(NC(=S)NC2CC3CCCC(C2)N3Cc2ccccc2)cc1 (stereo not drawn)	-29.0	20.3	-108.6*	-12.9%	0.6	-10.9
CCC(C(=O)NCCc1ccc(SC)cc1)n1nc(C)c2sc3ccccc3c2c1=O (stereo not drawn)	-8.8	4.0	/	1.2%	-0.5	0.8
COC(=O)c1cc([N+](=O)[O-])ccc1N1CCN(Cc2ccccc2)CC1	-9.9	2.4	-51.9*	-4.0%	-3.6	-10.3
SMILES	D1 antag	D1 agonist	DRD3 antagonist	ERG-DNA inh	D1 PAM	D3 ag
CCOc1ncccc1C(=O)OCC(=O)Nc1cc(S(=O)(=O)N2CCOCC2)ccc1C	-20.2	8.2	0.0	10.1%	-3.0	3.2
Cc1cc(NC(=O)COC(=O)c2cc([N+](=O)[O-])ccc2N2CCOCC2)ccc1Br	-1.6	1.8	-26.3	2.7%	-0.5	-12.0
CCc1ccc(C(=O)CSC2=C(C#N)C(c3ccco3)C(C(C)=O)=C(C)N2)cc1 (stereo not drawn)	-33.5*	2.3	/	/	-10.2	/
CN(C)CCCN(C(=O)c1ccc2c(c1)CCCC2)c1nc2ccc(Cl)cc2s1	8.8	17.5	-88.1*	/	-5.8	-10.2
COc1ccc(CN=C2Nc3ccccc3CS2)cc1	-31.9*	11.2	-26.6	-5.3%	-6.7	-1.5
C/C(=C\c1ccc(N)cc1)c1nc2ccccc2[nH]1	2.2	-1.5	-19.3	5.2%	-6.3	0.4
COc1cccc(C(C(=O)NCc2ccco2)N(Cc2ccco2)C(=O)Cn2nnc3ccccc32)c1 (stereo not drawn)	-33.4*	6.0	44.7	3.1%	-1.3	-4.7
O=C(Cc1ccccc1)N1CCCC(c2nc(-c3ccc(S(=O)(=O)N4CCCC4)cc3)no2)C1 (stereo not drawn)	-14.8	7.9	9.1	/	11.1	25.5
COCCNC(=O)C1(C)CCCN(C(=O)c2cccc(OC(F)(F)F)c2)C1 (stereo not drawn)	/	/	20.7	/	/	3.3
C/C(CC(=O)NC(C)C)=N\NC(=O)COc1cc(C)c(Br)cc1Br	-5.0	10.2	-6.5	-7.4%	0.4	-21.9
Cc1ccccc1Cc1c(C)nc2c(C(=O)N3CCN(Cc4ccc5c(c4)OCO5)CC3)cnn2c1C	/	/	-60.4*	1.3%	/	-4.1
CN1C(=O)/C(=C/c2cccc(Cl)c2)Sc2ccc(C(=O)N3CCCC3)cc21	-35.9*	8.1	23.1	-6.5%	3.6	38.5*
O=C(CSC(=S)N1CCCC1)N1CCN(S(=O)(=O)c2ccccc2F)CC1	-7.9	3.3	1.5	12.0%	-3.0	-2.7
Cc1cccc(C)c1OCC(O)CN1CCN(c2ccccc2)CC1 (stereo not drawn)	-5.7	2.1	-15.1	4.4%	-1.6	63.4*
CC1=C/C(=C(\c2cc(C)c(O)c(Br)c2)c2ccccc2S(=O)(=O)O)C=C(Br)C1=O	-16.0	3.8	-51.7*	117.5%	-7.0	-21.9
Cc1ccc(S(=O)(=O)N(C)C)cc1NC(=O)COC(=O)CC1CCCC1	3.5	1.9	-14.3	5.6%	2.0	-2.9
CCN(c1ccccc1)S(=O)(=O)c1cc(C(=O)Nc2ccccc2Cl)ccc1F	8.2	10.9	-16.7	7.9%	0.8	-5.6
COc1cccc(NC(=O)CN(C)C(=O)CNC(=O)c2ccccc2F)c1	-33.2*	1.3	8.3	-7.4%	-0.7	7.0
Cc1cc(C)c(C)c(OCCCOc2cccc3cccnc23)c1	15.9	19.9	2.4	0.8%	5.0	13.0
COc1cc(CC(=O)Nc2ccc(Cl)c(C(F)(F)F)c2)cc(OC)c1OC	-34.6*	11.7	0.0	0.6%	-2.6	0.4
N/C(=N\OC(=O)c1ccccc1Br)c1ccc([N+](=O)[O-])cc1	-8.1	7.2	-70.8*	0.0%	-4.3	2.6
Cc1cc(C(=O)COC(=O)C2=NNC(=O)CC2)c(C)n1-c1ccc(OC(F)F)cc1	-34.6*	11.2	17.1	0.0%	-3.4	-4.8
